Shiga toxin inh: A qHTS for Small Molecule Inhibitors of Shiga Toxin; AID 2315, 2010; inhibition, % at 38.7 µM; Vero cells, Shiga toxin protein synthesis inhibition reporter; 9.2% of 290,000 active; in the data active = inhibition mostly above about 28%, no sharp cut-off; inactive = mostly below about 43%; also: 0% is about no effect
Cycloheximide cs: Cycloheximide Counterscreen for Small Molecule Inhibitors of Shiga Toxin; max response, %; 12% of 300,000 active; AID 2314, 2010; cell reporter, cycloheximide protein synthesis inhibition counterscreen; in the data active = max response mostly above about 13%, no sharp cut-off; inactive = mostly below about 14%; also: read at 38.3 µM for the half of the compounds with a filed dose; 0% is about no effect
NS1 function inh: qHTS Assay for Inhibitors of Influenza NS1 Protein Function. 0.4% of 270,000 active. Potency, µM (doses to about 46.1 µM), inactives show at the highest dose activity, positive = more growth; calls by dose curve; also: potency is read from the fitted curve at half-maximal effect; actives are rising curves; nearly all actives have a fitted effect of over 50% in size
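A cell-based growth assay was used: compounds that relieve NS1-induced slow growth of budding yeast raise OD600. Assay medium was yeast nitrogen base with ammonium sulphate and -URA supplement, pH 6.0, with 2% galactose.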
Pf growth 96h: Primary qHTS for delayed death inhibitors of the malarial parasite plastid, 96 hour incubation; AID 504834, 2011; Potency, µM (titrated, usually from 28.7 µM), for the others: at the top dose activity change, negative = inhibition, actives largely listed as inhibitors; P. falciparum luciferase reporter growth, 96 h; 6.9% of 320,000 active; also: potency is read from the fitted curve at half-maximal effect; % is scaled to controls: 0 for no effect and ±100 for the full control effect
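Plates of compound plus infected erythrocytes (2% hematocrit, 0.05% parasitemia final) incubate 96 hours, 37 C, 5% CO2. Detection reagent added; reduced luminescence from the parasites' luciferase reporter flags inhibition.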
Pf growth 48h: Primary qHTS for delayed death inhibitors of the malarial parasite plastid, 48 hour incubation; Potency, µM (doses to about 28.7 µM), for inactives: at the highest dose activity change, negative = inhibition, actives largely listed as inhibitors; AID 504832, 2011; 5.9% of 310,000 active; P. falciparum luciferase growth in erythrocytes, 48 h; also: potency is read from the fitted curve at half-maximal effect; % is scaled to controls: 0 for no effect and ±100 for the full control effect
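Parasite viability was followed by luminescence of a genomically integrated firefly luciferase. Cultures held 0.1% parasitemia at 2% hematocrit (final), incubated under 5% CO2 at 37 C.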
An asterisk follows results filed as active; i = inactive; u = inconclusive; x = no result given; [ ] = another dose, or the depositor's remark. Shown are actives, neighbours in structure and some others; about 21% of the full set was active somewhere. Unless noted, calls follow the shape of the dose curve; as a rule, active = well fitted inhibition curve with a large enough effect; inconclusive = small, poorly fitted or top-dose-only effect, or another doubt; inactive = no such curve, though single readings can be large or run the other way.

SMILES	Shiga toxin inh	Cycloheximide cs	NS1 function inh	Pf growth 96h	Pf growth 48h
C[N+](C)([O-])CCC=C1c2ccccc2CCc2ccccc21	x	x	-11%	x	x
O=C(c1cc(-c2ccccc2)on1)N1CCCc2ccccc21	61*	50*	-8%	0%	u
COc1ccc(C)c2sc(N(CCN(C)C)C(=O)/C=C/c3cccs3)nc12	-10	-1	-36%	u	u
COc1ccc(/C=C/C(=O)NCC(=O)N/N=C(/C)c2ccco2)cc1	-5	-1	-1%	-8%	10%
COc1ccc(-c2nc3ccccc3c(C(=O)Nc3ccc(S(=O)(=O)Nc4cc(C)on4)cc3)c2C)cc1	-9	-3	u	u	10µM*
Cc1ccc2nc(C)/c(=N\O)c(C)nc2c1	86*	23*	-30%	86%	40%
CCOC(=O)c1sc(NC(=O)CCSC)nc1C	31	12	-8%	16%	u
CCNC(=S)Nc1ccc(Cl)c([N+](=O)[O-])c1	-8	-1	x	-25%	-17%
Cn1c(SCc2cc(=O)n3cc(Br)ccc3n2)nnc1C1COc2ccccc2O1 (configuration not stated)	-20	-2	-33%	32%	x
Cc1ccc2nc(NC(=O)CCNS(=O)(=O)c3cccs3)sc2c1	79*	26*	-6%	89%	6%
O=C(c1ccc(Cl)c(S(=O)(=O)N2CCOCC2)c1)N1CCN(c2ccccn2)CC1	x	x	x	12µM*	12µM*
CCOc1ccccc1NC(=O)c1cnccn1	-5	-2	-18%	12µM*	u
O=C(CSc1n[nH]c(Cc2ccccc2)n1)Nc1ccccc1Br	3	5	3%	5%	-38%
O=C(Nc1cccc2cccnc12)c1ccc(Cl)cc1	45*	37*	-16%	34%	111%
COc1cc(CNCCO)cc(Br)c1OCc1ccccc1Cl	-13	-5	-2%	12µM*	u
CCCC(=O)Nc1ccc2c(c1)nc1n2CCOC1	27	-2	5%	1%[5.75 µM]	11%
CCC(Oc1ccccc1)C(=O)Nc1nnc(S(=O)(=O)N2CCCC2)s1 (configuration not stated)	-11	-4	20%	61%	-14%
COc1ccc(Cl)cc1C(=O)NNC(=O)c1ccncc1	x	2	-6%	u	23%
O=[N+]([O-])c1ccccc1S(=O)(=O)c1ccccc1[N+](=O)[O-]	-2	-3	0%	28%	-3%
N#Cc1ccc(OCC(=O)Nc2ccc(N3CCCC3)cc2)cc1	x	x	x	-22%	-18%
O=C(COC(=O)Cc1cccc(F)c1)NC(=O)NC1CCCCC1	x	x	x	12%	-31%
O=C(C1CCC(CNS(=O)(=O)c2cccc3nsnc23)CC1)N1CCN(c2ccccn2)CC1 (configuration not stated)	-5	-3	x	-24%	u
CC(C)C(=O)N1CCC2(CC1)Oc1ccc(Cl)cc1C(=O)C21CC(c2ccccc2)=NO1 (configuration not stated)	4	-4	-8%	u	u
CCOC(=O)c1ccc(N2C(=O)CC(N(C)CCc3ccc(OC)c(OC)c3)C2=O)cc1 (configuration not stated)	-5	-2	-130%	x	u
COc1ccccc1CN1CCCC(N2CCN(c3ccccc3OC)CC2)C1 (configuration not stated)	-5	-3	14%	4.7µM*	-7%
SMILES	Shiga toxin inh	Cycloheximide cs	NS1 function inh	Pf growth 96h	Pf growth 48h
COc1sc(SC)cc1/C=N/NC(=O)c1ccncc1	5	-1	-3%	15%	10%
O=c1/c(=C/c2ccccn2)sc2nc3ccccc3n12	126*	36*	-1%	153%	176%
Cc1cccc(NC(=O)CCc2c(C)nn(-c3ccc(N4CCCCC4)nn3)c2C)c1	72*	41*	-19%	u	46%
Cc1cccc2sc(NC(=O)C3CCCN(S(=O)(=O)c4cccc5nonc45)C3)nc12 (configuration not stated)	7	-2	7%	u	12µM*
Cc1ccc(C(=O)c2coc3ccc(O)c(Cl)c23)cc1	72*	36*	-87%	24%	x
COc1cccc(/C=N/NC(=S)NC2CC3CC2C2C=CCC32)c1O (configuration not stated)	87*	35*	-1%	1.3µM*	2.3µM*
COc1ccc(OC)c(CCNC(=O)CSc2ccsc2[N+](=O)[O-])c1	2	12	x	-12%	u
COc1c(C)cc(S(=O)(=O)NCc2ccccn2)c(C)c1C	x	-3	-3%	-14%	-3%
Cn1nc(C(F)(F)F)c(/C=N/OC(=O)c2ccccc2Cl)c1SCc1ccccc1Cl	-5	2	-5%	u	13µM*
O=C(CSc1nnc(-c2ccccn2)o1)Nc1ccccc1Cl	71*	33*	11%	-5%	106%
CN(C(=O)c1cccs1)C1(C)CCS(=O)(=O)C1 (configuration not stated)	-12	-2	11%	10µM*	22%
CCCCOCCCNc1ncnc2c1[nH]c1ccccc12	-6	-3	-22%	x	7.4µM*
COc1ccc(CCNC(=O)COc2ccc(S(=O)(=O)NC3CCCCC3)cc2Cl)cc1	-13	12	6%	u	13µM*
N=C(c1cccc([N+](=O)[O-])c1)N1CCCCC1	28	-2	1%	u	-1%
COc1cccc(CN(C)C(=O)CN2C(=O)NC(c3ccccc3)(c3ccccc3)C2=O)c1OC	x	x	x	12µM*	u
O=C(c1cccs1)N1CCCC(N2CCN(c3cccc(C(F)(F)F)c3)CC2)C1 (configuration not stated)	-7	-1	-30%	-13%	u
CCOc1ccc(S(=O)(=O)NCCC(=O)NCc2cccnc2)cc1	x	x	x	3%	3%
O=C(O)CCNc1ccccc1C(=O)O	x	x	-2%	x	x
CS(=O)(=O)N1N=C(c2ccc(Cl)cc2)CC1c1cccs1 (configuration not stated)	35	35*	4%	3%	x
CCN(c1ccccc1)S(=O)(=O)c1ccc(F)cc1C	-2	1	-33%	x	-6%
COc1ccc(/C=C/C(=O)NC(=S)N2CCOCC2)cc1	73*	39*	0%	0%	52%
CC1=C(C(=O)Nc2cccc(C(=O)NC(C)c3ccccc3)c2)SCCO1 (configuration not stated)	-5	0	-11%	u	u
CCO[C@H]1OC(C(N)=O)=C[C@@H](C)[C@@H]1CCCO	-14	-2	3%	0%	0%
CCN(CC)C(=O)CSc1ncccc1-c1nc2ccccc2[nH]1	27	17*	2%	7%	7%
COc1nnc(-c2ccc(N3CCOCC3)c(NC(=O)c3ccccc3)c2)c2ccccc12	-11	1	1%	u	x
O=C(Nc1ccc(N2CCN(C(=O)c3ccco3)CC2)cc1)c1ccc2c(c1)OCO2	-4	-1	10%	u	13µM*
